# Measurements published in PubChem BioAssay AID1962 (The Scripps Research Institute Molecular Screening Center, 2009).
# Among all 300,000 compounds or so, about 2,500 (0.83%) were called active. The list comes from a sample in which actives are over-represented; it also holds similar structures and randomly drawn compounds. Unmarked numbers belong to inactive results.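 Rule for the calls: active = inhibition above the mean of all tested compounds plus 3 SD, set per screening campaign (cut at about 24% in these data); inactive = the rest.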
# System: tRNA 2'-phosphotransferase TPT1 (Candida albicans SC5314)
# Assay: Candida albicans TPT1 enzyme inhibitors, primary screen, biochemical, fluorescence polarization (AID 1962);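 note: plate controls were DMSO alone for no effect and ferristatin control at 100 nM for full effect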
# Settings: recombinant caTPT1, FP RNA substrate dephosphorylation; at 5 µM; hits give high values
row,SMILES,inhibition
1,Cc1c(CC(=O)NCCCCCC(=O)O)c(=O)oc2cc3occ(-c4ccccc4)c3cc12,-0.72%
2,Cc1ccc(C)c2[nH]c(=O)c(CCNC(=O)CC(C)C)cc12,51.6% (active)
3,Cc1ccc(NC(=O)Nc2nnc(-c3ccncc3)s2)cc1,-0.82%
4,CCOC(=O)c1c(NC(=S)NC)sc2c1CCCC2,-1.5%
5,O=C1NC(=O)C2C1C(c1ccc([N+](=O)[O-])cc1)=NN2Cc1ccccc1 (stereo not given),32.4% (active)
6,Cc1ccc(N2CCN(C(=O)c3cccs3)CC2)c(C)c1,-2.58%
7,CCCOc1ccc(Cn2c(O)cc(=O)[nH]c2=O)cc1,48.6% (active)
8,Cc1cc(C)c(S(=O)(=O)N2C=CC(C(F)(F)F)=NCC2)c(C)c1,-0.62%
9,Cc1ccc(C)c(C(=O)N2CCC(n3nccc3NC(=O)C3CC3)CC2)c1,1.61%
10,CCN(CC)c1ccc(/C=N/NC(=O)c2cnccn2)c(O)c1,1.75%
11,CS(=O)(=O)c1ccc2c(c1)SC1=NC(=O)/C(=C/c3ccco3)C(=N)N12,62.9% (active)
12,O=[N+]([O-])c1ccc(N/N=C/c2ccccc2)cc1,28.2% (active)
13,CC1CCCCC1NC(=O)CSc1nnc(-c2ccncc2)n1CCCN(C)C (stereo not given),-2.27%
14,CC(=O)Oc1cccc(C(=O)Nc2ccccc2NC(=O)c2cccc(OC(C)=O)c2)c1,-1.86%
15,Cc1cc(C)n(CCC(=O)N2CCN(S(=O)(=O)c3ccc(C)c(C)c3)CC2)n1,-1.67%
16,CC[N+](C)(CC)CCC[n+]1c(-c2ccccc2)c2cc(N)ccc2c2ccc(N)cc21,-27.7%
17,O=C(Nc1ccc(S(=O)(=O)Nc2nccs2)cc1)c1cc(=O)[nH]c2ccccc12,11.7%
18,COc1ccc(CN(C)C(=S)Nc2ccc(Cl)cc2Cl)cc1,-3.43%
19,Oc1ccc(N=Cc2sc3ccccc3c2Cl)cc1,-0.62%
20,CCCC(=O)Nc1ncnc2c1ncn2[C@@H]1O[C@@H]2OP(=O)(O)OC[C@H]2[C@H]1OC(=O)CCC,-4.36%
21,CC(=O)c1sc(N/N=C/c2ccc(C(C)C)cc2)nc1C,23%
22,CCOc1ccc(NC(=O)c2ccc(NC(=O)C3CCCO3)cc2)cc1 (stereo not given),1.62%
23,COc1ccc(C2=NN(C(=O)c3cccnc3)C(c3ccccc3)C2)cc1 (stereo not given),3.29%

row,SMILES,inhibition
1,CC(=O)N/C(=C/c1ccc(Cl)cc1)C(=O)NCCc1c[nH]c2ccccc12,-3.35%
2,CS(=O)(=O)N(CC(=O)N/N=C/c1ccccn1)c1ccc(Oc2ccccc2)cc1,-0.87%
3,N#C/C=C(/c1ccc(F)cc1)N1CCOCC1,-0.18%
4,CCOC(=O)[C@H]1[C@H]2COc3ccc(Cl)cc3[C@@H]2N2C(=O)c3cc(C)ccc3NC(=O)[C@@]12C,2.94%
5,CCN(CC)CCNc1nc(-c2ccc(OC(F)F)cc2)c(C)s1,-0.49%
6,COc1ccc(/C=C2\SC(=O)N(CCC(=O)NC3CCS(=O)(=O)C3)C2=O)cc1 (stereo not given),-0.19%
7,Cc1cc(/C=N/Nc2ccc([N+](=O)[O-])cn2)c(C)n1-c1cccc(C(=O)O)c1,43% (active)
8,O=C(Nn1c(-c2ccccc2)nc2ccccc2c1=O)c1ccc([N+](=O)[O-])cc1,-2.22%
9,CN1/C(=C\C=C2\N=C(c3ccc(F)cc3)OC2=O)C(C)(C)c2ccccc21,110% (active)
10,COc1ccc2c(c1)[C@H]1[C@H](CO2)[C@H](c2ccccc2)[C@]2(C)C(=O)Nc3cc(F)c(F)cc3C(=O)N12,-1.54%
11,COCCNC(=O)C1CCN(C(=O)C2CC(=O)N(c3ccc(C)cc3)C2)CC1 (stereo not given),1.54%
12,COc1ccc(CC2c3cc(OC)c(OC)cc3CC[N+]2(C)CCC(=O)OCCCCCOC(=O)CC[N+]2(C)CCc3cc(OC)c(OC)cc3C2Cc2ccc(OC)c(OC)c2)cc1OC (stereo not given),0%
13,Cc1cc(NC(=O)Nc2c[nH]c(=O)[nH]c2=O)ccc1Br,0.27%
14,O=c1oc2ccccc2c(CNc2ccccc2)c1[N+](=O)[O-],-2.94%
15,CN(C)c1ccnc2sc(C(=O)c3ccccc3)c(N)c12,2.61%
16,CN(C)Cc1c(C(=O)N/N=C/c2ccccc2OCc2ccc(F)cc2)nnn1-c1nonc1N,2.3%
17,CC(C)(C)OC(=O)NNc1c2ccccc2nc2ccccc12,-0.98%
18,COc1ccc(C2=NOC3(CC(=O)N(c4ccc(Cl)cc4)C3=O)C2)c(OC)c1 (stereo not given),-4.26%
19,O=C(CNC(=O)c1ccc(F)cc1)c1ccccc1,5.07%
20,NC(=O)c1cc2ccccc2o/c1=N/NC(=O)c1cccc(F)c1,-1.51%
21,CCN1CCN(C(=O)Cn2nc(C)n3c(cc4c(OC)cccc43)c2=O)CC1,1.92%
22,O=C1c2ccccc2NC(c2ccc(-c3cccc(Cl)c3)o2)N1O (stereo not given),2.03%
23,O=C(c1c(F)cccc1Cl)N1CCN(c2ccccn2)CC1,0.41%

row,SMILES,inhibition
1,Cc1ccc2[nH]c(=O)c(CC=C(Cl)Cl)c(C)c2c1,1.23%
2,CN(c1ccc(OCC(=O)OCC(=O)Nc2cccc([N+](=O)[O-])c2)cc1)S(=O)(=O)c1ccc(F)cc1,-1.05%
3,Cc1c(CC(=O)N2CCN(C(=O)C3COc4ccccc4O3)CC2)c(=O)oc2c(O)c(O)ccc12 (stereo not given),51% (active)
4,Cc1ccc2c(c1)N(CC(=O)N1CCOCC1)C(=O)CO2,1.05%
5,CCN1C(=O)/C(=c2\s/c(=C3\Sc4ccccc4N3C)c(=O)n2C)N(C)C1=S,-1.53%
6,CCOc1ccc(/C=C2\SC(=S)N(NC(=O)c3ccncc3)C2=O)cc1OC,33.7% (active)
7,CC(=O)n1c(C=Nc2ccccc2)c(O)c2ccccc21,37.8% (active)
8,O=C(Nc1ccc([N+](=O)[O-])cc1)OCCc1ccccn1,0.72%
9,CCOC(=O)c1c(NC(=S)Nc2ccccc2)sc2c1CCN(C)C2,53.5% (active)
10,COc1ccc(Br)cc1/C=N/n1c(C)nnc1C,-0.28%
11,COc1ccc(C(=O)NC(C)c2nccs2)cc1OC1CCN(C(C)C)CC1 (stereo not given),1.11%
12,COc1ccc(NS(=O)(=O)c2ccc(C)c(C(=O)N(C)Cc3ccc(OC)cc3OC)c2)cc1,-1.13%
13,COCCn1cnc2c1c(=O)n(CC(=O)NN)c(=O)n2Cc1ccccc1,-3.43%
14,CCOC(=O)c1ccccc1CN1C(=O)c2ccccc2S1(=O)=O,-6.64%
15,COc1cccc(OC)c1C(=O)Nc1sc2c(c1C(N)=O)CCCC2,-0.1%
16,Cc1cc(Br)ccc1SCC(=O)OCC(=O)NCc1ccc2c(c1)OCO2,-0.18%
17,COC(=O)c1cc(S(=O)(=O)NCC2CCN(Cc3ccc(Cl)cc3)CC2)cn1C,-1.04%
18,O=[N+]([O-])c1cccc(/C=N/Nc2ncc(Br)cn2)c1,0.84%
19,CCC(c1nnnn1Cc1ccco1)N(CCc1ccccc1)Cc1cc2ccc(OC)cc2[nH]c1=O (stereo not given),-2.34%
20,COc1ccc(OC)c2[nH]c(=O)c(CCNC(=O)C(C)(C)C)cc12,1.81%
21,Cc1ccc2cc(/C=N/Nc3ccc(C(=O)O)cc3)c(Cl)nc2c1,24.6% (active)
22,COc1ccccc1/C=N/Nc1nc(C)c(C(C)=O)s1,28% (active)
23,Cc1cc(NC(=O)CCS(=O)(=O)c2ccc(F)cc2)no1,-4.5%

row,SMILES,inhibition
1,CCOc1ccc(Oc2nc(C)cc(OC)n2)nn1,-1.74%
2,COc1ccc(N=C(C)c2sc3ccccc3c2O)cc1,63.5% (active)
3,CC(NC(=S)Nc1ccccc1)C(c1cccs1)N1CCOCC1 (stereo not given),-0.68%
4,Nc1nonc1-n1nnc(C(=O)N/N=C/c2ccccc2O)c1CN1CCCC1,-0.45%
5,CN(C)C(=O)N=NC(=O)N(C)C,-3.37%
6,O=C(O)c1ccc(N/N=C/c2ccc3ncccc3c2)cc1,-4.36%
7,Cc1ccccc1S(=O)(=O)N1[C@@H](c2cccc(Cl)c2)C(C(=O)O)=CC[C@H]1c1ccc(Cl)cc1,-1.82%
8,CC1=NN(c2ccccc2)C(=O)C1C(=O)c1ccc([N+](=O)[O-])cc1 (stereo not given),0.3%
9,COc1cc(/C=C(\C#N)c2nc3ccccc3[nH]2)ccc1O,96.4% (active)
10,CCOc1ccc(OCc2ccc(C(=O)Nc3cccc(C)n3)o2)cc1,-2.96%
11,CCOc1nnc(C)c2c(C)n(-c3cccc(Cl)c3)nc12,24.6% (active)
12,CC(C)CN1CCNC(=O)C1CC(=O)N(C)CC1CCOCC1 (stereo not given),-5.14%
13,Cc1cs/c(=N\N=C\c2ccc(O)cc2)n1Cc1ccco1,2.86%
14,COc1ccc(OCCCn2cccc2/C=C2/C(=N)N3OC(C)=CC3=NC2=O)cc1,0.42%
15,COC(=O)c1[nH]c2cccc(C)c2c1NC(=O)CN1CCCc2ccccc21,29% (active)
16,CCCCCCCCn1c2c(c(=N)c3c1CCC3)CCCC2,-2.44%
17,O=S(=O)(c1cccc(Cn2nnc(-c3ccc(F)cc3)n2)c1)N1CCOCC1,0.07%
18,Cc1cccc(NC(=O)c2ccc(COc3ccccc3[N+](=O)[O-])o2)n1,31.1% (active)
19,COC(=O)c1ccc(/C=N/N2C(C)CCCC2C)cc1 (stereo not given),0.75%
20,CCn1cc(C(=O)NC2CCCCCC2)c(=O)c2cc(S(=O)(=O)N3CCCCC3)ccc21,-2.73%
21,COc1cccc(CNC(=O)C2CCCN(S(=O)(=O)N3CC(C)CC(C)C3)C2)c1 (stereo not given),-2.25%
